An excerpt weighted towards active compounds, which were near 2.2% of everything screened.
IL1B NFkB inh: inhibitors of IL-1B driven NFkB p65 nuclear import, primary screen, imaging, HUVEC, IL-1B stimulus, high-content imaging | HUVEC IL-1B NFkB p65 nuclear translocation imaging | inhibition, % at 2 µM | hit rate 0.43% among 94,000;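 active = inhibition above about 30% together with a positive call from visual inspection of the well image, limit read from the data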;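 also: nuclear over cytoplasmic p65 intensity ratio measured by imaging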
PLK1 inh: human PLK1 kinase inhibitors, primary screen, biochemical, TR-FRET. Serine/threonine-protein kinase PLK1 (Homo sapiens), P53350. recombinant PLK1 kinase, TR-FRET peptide phosphorylation. inhibition, % at 10 µM. hit rate 0.53% among 97,000;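 active = inhibition of 50% or more in the single-concentration screen; inactive = inhibition below 50%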
Pyk2 oligo antag: antagonists of Pyk2 self-association, primary screen, Q293 cells, FERM NanoBiT luminescence, HTS. Protein-tyrosine kinase 2-beta (Homo sapiens), Q14289. stronger effect = lower value. z-score (the deposit names both 25 µM and 10 µM). hit rate 0.83% among 99,000;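 active = Z-score of -3 or lower, scaled per plate to the spread of control and sample wells; inactive = z-score above -3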;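 also: negative z-score means lost luminescence so less FERM oligomerization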
Target sequence (Q14289 whole entry, looked up): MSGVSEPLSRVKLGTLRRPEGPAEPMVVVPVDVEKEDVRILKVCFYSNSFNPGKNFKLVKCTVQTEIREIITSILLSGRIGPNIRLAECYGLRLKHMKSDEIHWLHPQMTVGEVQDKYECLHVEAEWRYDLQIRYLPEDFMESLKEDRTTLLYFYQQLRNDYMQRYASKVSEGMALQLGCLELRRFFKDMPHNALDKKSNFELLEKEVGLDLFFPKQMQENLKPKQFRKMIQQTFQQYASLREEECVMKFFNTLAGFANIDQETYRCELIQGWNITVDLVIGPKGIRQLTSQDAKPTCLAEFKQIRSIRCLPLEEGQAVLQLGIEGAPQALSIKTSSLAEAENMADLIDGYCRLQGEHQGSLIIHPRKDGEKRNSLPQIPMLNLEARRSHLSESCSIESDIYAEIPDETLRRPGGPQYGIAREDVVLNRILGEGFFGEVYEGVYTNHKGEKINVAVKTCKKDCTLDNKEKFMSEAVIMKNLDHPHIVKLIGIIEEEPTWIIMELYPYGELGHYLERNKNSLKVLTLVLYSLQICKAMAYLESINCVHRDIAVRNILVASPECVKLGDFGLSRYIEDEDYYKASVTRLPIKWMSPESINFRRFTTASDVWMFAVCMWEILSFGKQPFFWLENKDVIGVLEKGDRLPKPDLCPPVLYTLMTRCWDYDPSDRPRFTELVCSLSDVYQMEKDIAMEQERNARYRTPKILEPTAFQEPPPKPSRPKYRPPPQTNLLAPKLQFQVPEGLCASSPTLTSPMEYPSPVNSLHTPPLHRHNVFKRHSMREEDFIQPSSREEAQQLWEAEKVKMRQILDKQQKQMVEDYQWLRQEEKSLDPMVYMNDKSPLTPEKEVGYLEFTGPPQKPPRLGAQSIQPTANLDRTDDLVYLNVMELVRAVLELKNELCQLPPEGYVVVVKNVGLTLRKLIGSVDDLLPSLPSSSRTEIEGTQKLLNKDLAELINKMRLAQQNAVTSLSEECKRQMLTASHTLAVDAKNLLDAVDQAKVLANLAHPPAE
IL1B cytotox: cytotoxicity in IL-1B stimulated HUVEC, primary screen, cytotoxicity control for IL-1B NFkB translocation project, imaging, Hoechst nuclear count, IL-1B stimulus; HUVEC cell count loss; cell count reduction, % at 2 µM; hit rate 0.41% among 94,000; AID 845, 2007;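 active = cell count reduction more than 3 SD above the screen-wide mean, cut at about 70% in these data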
IL1B NFkB pot: enhancers of NFkB p65 translocation in HUVEC – imaging, IL-1B stimulus, high-content imaging, primary screen | HUVEC IL-1B NFkB p65 nuclear translocation imaging | AID 819, 2007 | activation, % at 2 µM | hit rate 0.3% among 94,000;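 active = activation above 40%, about the mean plus 3 SD, also judged a hit on visual image review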;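 also: percent activation is computed from the nuclear over cytoplasmic p65 intensity ratio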
PLK1 PBD inh: Plk1 polo box domain binding inhibitors, primary screen, biochemical, fluorescence polarization. Serine/threonine-protein kinase PLK1 (Homo sapiens), P53350. Plk1 PBD phosphopeptide binding. inhibition, %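 (tested at about 20 µM)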. hit rate 0.13% among 97,000. AID 693, 2007; in the data active = inhibition above about 34%, passing the limit was not always enough
Of the large screens only hits and unclear results are named; the others gave an inactive call.

Cc1c(N)cccc1-c1nc2ccccc2[nH]1	none
CCn1c(SCC(=O)Nc2nc(-c3ccccc3)cs2)nnc1-c1ccccc1O	Pyk2 oligo antag -3.13
COc1ccc2c(c1)c1ncn(CCN3CCNCC3)c(=O)c1n2C	IL1B cytotox 92
CSc1ncc(Cl)c(C(=O)NCc2ccc3c(c2)OCO3)n1	none
CC(=O)Oc1ccc2ccccc2c1C(NC(=O)Cc1ccccc1)c1ccccc1Cl (configuration not stated)	Pyk2 oligo antag -4.4
CCOC(=O)N1CCC(N2C(=O)c3ccccc3C2Nc2cc(C(=O)OC)cc(C(=O)OC)c2)CC1 (configuration not stated)	IL1B NFkB pot 41.6 (no result: Pyk2 oligo antag)
Clc1ccc(-c2nnc(SCc3ccon3)o2)c(Cl)c1	IL1B cytotox 70.3
CCN(CC)c1ccc(/C=C(/C#N)c2nc3ccccc3[nH]2)c(OC(C)C)c1	Pyk2 oligo antag -3.44
Cc1nn(Cc2ccccc2)c(C)c1NC(=O)CSc1nc(C2CC2)nc2c1cnn2-c1ccccc1	IL1B NFkB inh 46
O=C(O)CCC(=O)c1ccc2c(c1)OCCO2	PLK1 inh 66 (no result: IL1B NFkB inh, Pyk2 oligo antag, IL1B cytotox, IL1B NFkB pot)
CC1C/C(=N/NC(=O)c2cccc(F)c2)c2ccc(O)cc2C1 (configuration not stated)	none
Cc1ccc(NC(=O)c2ccc(CNc3c(N4CCOCC4)c(=O)c3=O)cc2)cc1	none (no result: Pyk2 oligo antag)
CN(C(=S)Nc1ccc(F)cc1)C1(c2ccccc2Cl)CCCCC1=O (configuration not stated)	none
COc1ccc2c(c1)c1ncn(CCN3CCCC3)c(=O)c1n2C	none
N#Cc1c(SCC(N)=O)nc2c(c1-c1ccc(OCc3ccccc3)cc1)CCCC2	IL1B cytotox 86 (no result: Pyk2 oligo antag)
CC(C)CCN1C(=O)c2ccc(-c3nc4ccccc4c(=O)o3)cc2C1=O	Pyk2 oligo antag -3.3
O=S(=O)(Nc1nc2ccccc2[nH]1)c1ccc(Cl)cc1	PLK1 inh 60.9
FC(F)Oc1ccc(NC(=S)NCc2ccccc2)cc1Cl	IL1B NFkB inh 30
O=C(CN(Cc1ccco1)C(=O)c1ccccc1)Nc1ccc(Cl)c(Cl)c1	Pyk2 oligo antag -3.74
O=C(NC1CCCCC1)C(c1ccc2ncccc2c1)N(Cc1ccccc1)C(=O)c1cccs1 (configuration not stated)	Pyk2 oligo antag -4
CC1=NN(Cc2ccccc2)C(=O)C1C(c1ccccc1)C(C#N)C#N (configuration not stated)	Pyk2 oligo antag -3.6
CCn1c(SCC(=O)NCc2cccs2)nnc1-c1ccncc1	none
COc1ccc(OC)c(C(c2nnnn2C2CCCC2)N2CCN(c3ccccc3)CC2)c1 (configuration not stated)	Pyk2 oligo antag -3.5 (no result: IL1B NFkB inh, PLK1 inh, IL1B cytotox, IL1B NFkB pot, PLK1 PBD inh)
Cc1cc(C)c(S(=O)(=O)Nc2ccc3c4c(cccc24)CC3)c(C)c1	IL1B NFkB inh 42
O=C(Nc1ccc(Cl)cc1)c1ccc(-n2cccn2)c([N+](=O)[O-])c1	none
COC(=O)c1cccc(Oc2nc3c(c(=O)n(C)c(=O)n3C)n2C(C)C)c1	none (no result: Pyk2 oligo antag)
COc1ccc(NC(=O)CSc2nnc(CCC(=O)Nc3ccc(C)c(Cl)c3)n2C)cc1	none
O=C(NC(=S)Nc1cc(C(F)(F)F)ccc1Cl)c1ccccc1	IL1B NFkB inh 78.9
CCCCOc1ccc(C(=O)N/N=C/c2ccc(OCCN3CCCCC3)c(OC)c2)cc1	none (no result: IL1B NFkB inh, PLK1 inh, IL1B cytotox, IL1B NFkB pot, PLK1 PBD inh)
CCN(c1ccc(OC)cc1)S(=O)(=O)c1ccc2c(c1)CCN2C(=O)CCC(=O)O	none
CCCC/C(O)=N\S(=O)(=O)c1ccc(N=NN(C)C)cc1	none
CCCCCSc1nnc2c(n1)OC(C)N(C(C)=O)c1ccccc1-2 (configuration not stated)	PLK1 inh 57.2 (no result: IL1B NFkB inh, Pyk2 oligo antag, IL1B cytotox, IL1B NFkB pot)
Cc1ccc(-c2cc(C(=O)N/N=C/c3c(C)nn(-c4ccccc4)c3C)[nH]n2)cc1	Pyk2 oligo antag -3
COC(=O)C1=C(N)N(c2ccccc2C(F)(F)F)C2=C(C(=O)CCC2)C1c1ccc2c(c1)OCO2 (configuration not stated)	Pyk2 oligo antag -4.3

From PubChem
